# According to PubChem BioAssay (EPA / NIEHS):
# Results filed as inconclusive are left out. Active and inactive are the calls of the source. How the source made its calls, unless noted: active means hit-call score of the fitted dose curve at least 0.9, where 1 is the maximum; inconclusive means response in the unintended direction; inactive means score below 0.9.
# Key:
# [1] = BSK_4H_Eotaxin3: BioMAP Diversity Plus: 4H Assay for Eotaxin 3 Biomarker Activity (AID 2283000; active means hit-call score of the fitted dose curve at least 0.9, where 1 is the maximum; inactive means score below 0.9;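 on outcome: CCL26 protein level quantified by ELISA in parallel with SRB cytotoxicity check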); conditions: primary human endothelial cells (HUVEC); actives raise or lower the signal
# Procedure, shortened: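 Human umbilical vein endothelial cells (BSK_4H system) dosed with test chemical; Eotaxin-3 (CCL26) measured by ELISA 24 h after dosing. Bidirectional curve fitting relative to DMSO negative control as baseline.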
# [2] = biological target: human Peroxisome Proliferator-activated Receptor alpha (PPARa), PPARA (gene 5465) (UniProt Q07869); assay: ATG_PPARa_TRANS: Attagene TRANS-FACTORIAL HepG2 Assay for human Peroxisome Proliferator-activated Receptor alpha (PPARa) (AID 2283001);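 on AC50: potency for gain of reporter signal over DMSO so agonist or activator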
# Procedure, shortened: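 Reporter transcripts from GAL4-UAS units in transfected HepG2 were quantified 24 h after dosing. Detection used reverse transcription, PCR, fluorescent primer extension and capillary electrophoresis, with DMSO as baseline.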
# [3] = biological target: human Peroxisome Proliferator-activated Receptor delta (PPARd), PPARD (gene 5467) (UniProt Q03181); assay: ATG_PPARd_TRANS: Attagene TRANS-FACTORIAL HepG2 Assay for human Peroxisome Proliferator-activated Receptor delta (PPARd) (AID 2283002)
# Procedure, shortened: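 Read-out is induced reporter mRNA, quantified by RT-PCR with fluorescent labelling and capillary electrophoresis after 24 h dosing. Cells are HepG2 transiently carrying multiple GAL4-UAS reporter units driven by exogenous NR-GAL4 chimeras; DMSO serves as baseline.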
# [4] = read-out: Intercellular Adhesion Molecule 1 (ICAM1), ICAM1 (gene 3383); assay: BSK_3C_ICAM1: BioMAP Diversity Plus: 3C Assay for Intercellular Adhesion Molecule 1 (ICAM1) Biomarker Activity (AID 2283003; active means hit-call score of the fitted dose curve at least 0.9, where 1 is the maximum; inactive means score below 0.9); conditions: primary human endothelial cells (HUVEC); actives raise or lower the signal
# Procedure, shortened: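 Human vascular endothelial primary cells, 3C conditions, 24 h treatment. ICAM-1 by ELISA.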
# [5] = biological target: Peroxisome proliferator-activated receptor gamma (Homo sapiens) (UniProt P37231); assay: ATG_PPARg_TRANS: Attagene TRANS-FACTORIAL HepG2 Assay for human Peroxisome Proliferator-activated Receptor-gamma (PPARg) (AID 2283007)
# Procedure, shortened: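 Endpoint reflects upward reporter mRNA change versus DMSO controls. Setup: transiently transfected HepG2, GAL4-UAS reporters driven by chimeric NR-Gal4, 24 h incubation, RT-PCR with capillary electrophoresis read-out.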
# [6] = biological target: Nuclear receptor subfamily 1 group I member 2 (Homo sapiens) (UniProt O75469); assay: ATG_PXR_TRANS: Attagene TRANS-FACTORIAL HepG2 Assay for human Pregnane X Receptor (PXR) (AID 2283008)
# Procedure, shortened: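 HepG2 cells transiently transfected with GAL4-UAS reporter units and PXR-Gal4 chimera, exposed 24 h. Reporter mRNA quantified by RT-PCR, fluorescent labelling, HpaI digestion and capillary electrophoresis; gain of signal vs DMSO.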
# [7] = biological target: human RAR-related Orphan Receptor gamma (RORg), RORC (gene 6097) (UniProt P51449); assay: ATG_RORg_TRANS: Attagene TRANS-FACTORIAL HepG2 Assay for human RAR-related Orphan Receptor gamma (RORg) (AID 2283011);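 on AC50: potency for induction of reporter transcripts above DMSO so activators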
# Procedure, shortened: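 Reporter transcripts from a transfected RORg-GAL4 chimera in HepG2 cells were quantified 24 h after dosing by RT-PCR, 6-FAM labelling, HpaI digestion and capillary electrophoresis; increases over DMSO baseline were fitted.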
# [8] = biological target: Retinoic acid receptor RXR-alpha (Homo sapiens) (UniProt P19793); assay: ATG_RXRa_TRANS: Attagene TRANS-FACTORIAL HepG2 Assay for human Retinoid X Receptor alpha (RXRa) (AID 2283012)
# Procedure, shortened: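 Cells (HepG2) carried transiently transfected GAL4-responsive reporter units. Following a 24 h chemical incubation, reporter mRNA induction was read via RT-PCR fragment analysis; DMSO served as negative control and baseline.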
# [9] = biological target: human Retinoid X Receptor beta (RXRb), RXRB (gene 6257) (UniProt P28702); assay: ATG_RXRb_TRANS: Attagene TRANS-FACTORIAL HepG2 Assay for human Retinoid X Receptor beta (RXRb) (AID 2283013)
# Procedure, shortened: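 Multiplexed TRANS reporter assay in HepG2; 24 h dosing; reporter mRNA by RT-PCR/CE fluorescence; gain-of-signal relative to DMSO.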
# [10] = read-out: E-selectin (Homo sapiens) (UniProt P16581); assay: BSK_3C_Eselectin: BioMAP Diversity Plus: 3C Assay for Eselectin Biomarker Activity (AID 2283015; active means hit-call score of the fitted dose curve at least 0.9, where 1 is the maximum; inactive means score below 0.9;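 on outcome: cell surface E-selectin protein quantified by ELISA 24 h after dosing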); conditions: primary human endothelial cells (HUVEC); actives raise or lower the signal
# Procedure, shortened: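 E-selectin ELISA readout, fitted bidirectionally relative to DMSO, taken 24 h post-dosing in HUVEC cultures of the 3C system. Overt cytotoxicity tracked with sulforhodamine B staining of parallel wells.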
# [11] = read-out: Monocyte Chemoattractant Protein-1 (MCP1), CCL2 (gene 6347); assay: BSK_3C_MCP1: BioMAP Diversity Plus: 3C Assay for Monocyte Chemoattractant Protein-1 (MCP1) Biomarker Activity (AID 2283017; active means hit-call score of the fitted dose curve at least 0.9, where 1 is the maximum; inactive means score below 0.9); conditions: primary human endothelial cells (HUVEC); actives raise or lower the signal
# Procedure, shortened: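 MCP-1 was measured by ELISA 24 h after dosing in primary HUVEC 3C cultures and fitted in both directions relative to DMSO; cytotoxicity was checked by SRB total-protein staining in parallel wells.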
# [12] = read-out: Monocyte Chemoattractant Protein-1 (MCP1), CCL2 (gene 6347); assay: BSK_4H_MCP1: BioMAP Diversity Plus: 4H Assay for Monocyte Chemoattractant Protein-1 (MCP1) Biomarker Activity (AID 2283018; active means hit-call score of the fitted dose curve at least 0.9, where 1 is the maximum; inactive means score below 0.9); conditions: primary human endothelial cells (HUVEC); actives raise or lower the signal
# Procedure, shortened: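 Readout: MCP-1 ELISA on compound-treated HUVEC, sampled 24 h post-dosing. Baseline and negative control DMSO; bidirectional fit. Overt toxicity checked alongside by sulforhodamine B protein staining at time of biomarker measurement.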
# [13] = read-out: Human Leukocyte Antigen - DR isotype (HLADR), HLA-DRA (gene 3122); assay: BSK_3C_HLADR: BioMAP Diversity Plus: 3C Assay for Human Leukocyte Antigen - DR isotype (HLADR) Biomarker Activity (AID 2283019; active means hit-call score of the fitted dose curve at least 0.9, where 1 is the maximum; inactive means score below 0.9;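 on outcome: ELISA of cell-surface HLA-DR on HUVEC 24 h after dosing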); conditions: primary human endothelial cells (HUVEC); actives raise or lower the signal
# Procedure, shortened: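 Bidirectional fitting against DMSO was applied to the HLA-DR ELISA signal from human umbilical vein endothelial cells, 24 h post-dose. Cytotoxicity came from parallel SRB total-protein staining; 3C proliferation was counted by SRB at 48 h.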
# [14] = biological target: Retinoic acid receptor alpha (Homo sapiens) (UniProt P10276); assay: ATG_RARa_TRANS: Attagene TRANS-FACTORIAL HepG2 Assay for human Retinoic Acid Receptor alpha (RARa) (AID 2283005);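 on AC50: potency for increased reporter signal meaning RARa activation over DMSO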
# Procedure, shortened: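 Reporter transcripts, measured by RT-PCR with fluorescent labeling and capillary electrophoresis after 24 h dosing, reflect activity of an exogenous human RARa–GAL4 fusion in transiently transfected HepG2. Fitted for increase relative to DMSO.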
# [15] = biological target: human Retinoic Acid Receptor gamma (RARg), RARG (gene 5916) (UniProt P13631); assay: ATG_RARg_TRANS: Attagene TRANS-FACTORIAL HepG2 Assay for human Retinoic Acid Receptor gamma (RARg) (AID 2283009)
# Procedure, shortened: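 HepG2, RARg-GAL4 TRANS system, 24 h exposure; reporter mRNA by RT-PCR + CE fluorescence; increase over DMSO.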
# [16] = biological target: human Thyroid Receptor alpha (THRa1), THRA (gene 7067) (UniProt P10827); assay: ATG_THRa1_TRANS: Attagene TRANS-FACTORIAL HepG2 Assay for human Thyroid Receptor alpha (THRa1) (AID 2283014)
# Procedure, shortened: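 Transcripts from GAL4-UAS-driven reporters, measured after 24 h compound exposure by RT-PCR plus capillary electrophoresis of 6-FAM-labeled fragments, were fitted for gain of signal relative to DMSO. Cells: transiently transfected HepG2 expressing NR-Gal4 chimeras.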
# [17] = read-out: Interleukin-1 alpha (IL1a), IL1A (gene 3552); assay: BSK_BE3C_IL1a: BioMAP Diversity Plus: BE3C Assay for Interleukin-1 alpha (IL1a) Biomarker Activity (AID 2283016; active means hit-call score of the fitted dose curve at least 0.9, where 1 is the maximum; inactive means score below 0.9); conditions: primary human bronchial epithelial cells; actives raise or lower the signal
# Procedure, shortened: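 Cultures of primary human bronchial epithelial cells receive test chemical. After 24 h, IL-1a is quantified by ELISA, while parallel wells are fixed in TCA and SRB-stained for total protein. Changes in either direction are fitted relative to DMSO.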
# [18] = BSK_3C_Proliferation: Cell Proliferation Assessment in the BioMAP Diversity Plus: 3C Assay (AID 2283006; active means hit-call score of the fitted dose curve at least 0.9, where 1 is the maximum; inactive means score below 0.9); conditions: primary human endothelial cells (HUVEC)
# Procedure, shortened: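 Proliferation of human vascular endothelial primary cells after 48 h dosing, quantified as SRB-stained protein at 560 nm relative to DMSO.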
# [19] = biological target: human Retinoic Acid Receptor beta (RARb), RARB (gene 5915) (UniProt P10826); assay: ATG_RARb_TRANS: Attagene TRANS-FACTORIAL HepG2 Assay for human Retinoic Acid Receptor beta (AID 2283004)
# Procedure, shortened: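 Induction of reporter mRNA from a chimeric RARb-Gal4 construct was measured by RT-PCR, FAM labelling, HpaI digestion and capillary electrophoresis. Measurements followed 24 h compound treatment of transiently transfected human HepG2 liver cells, with DMSO as baseline.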
# E-selectin (Homo sapiens), sequence (P16581 whole entry, looked up): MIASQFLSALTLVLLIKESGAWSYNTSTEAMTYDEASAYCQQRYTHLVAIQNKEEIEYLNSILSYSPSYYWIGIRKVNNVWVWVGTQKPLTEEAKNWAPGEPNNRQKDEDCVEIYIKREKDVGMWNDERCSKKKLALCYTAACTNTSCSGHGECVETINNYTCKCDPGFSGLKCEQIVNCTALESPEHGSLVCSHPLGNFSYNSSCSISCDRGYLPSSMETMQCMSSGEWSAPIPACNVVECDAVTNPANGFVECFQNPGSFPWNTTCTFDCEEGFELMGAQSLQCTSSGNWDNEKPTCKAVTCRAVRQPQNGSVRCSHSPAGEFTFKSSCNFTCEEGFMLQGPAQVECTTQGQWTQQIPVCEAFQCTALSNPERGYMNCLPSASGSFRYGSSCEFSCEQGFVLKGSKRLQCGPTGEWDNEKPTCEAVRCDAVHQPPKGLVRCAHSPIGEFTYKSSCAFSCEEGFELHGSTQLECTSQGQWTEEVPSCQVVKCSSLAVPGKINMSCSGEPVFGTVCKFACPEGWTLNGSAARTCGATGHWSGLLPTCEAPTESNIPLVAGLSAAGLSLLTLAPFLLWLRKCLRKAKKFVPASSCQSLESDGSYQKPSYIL
# human Peroxisome Proliferator-activated Receptor delta (PPARd), PPARD (gene 5467), sequence (Q03181 whole entry, looked up, the tested form may be a part): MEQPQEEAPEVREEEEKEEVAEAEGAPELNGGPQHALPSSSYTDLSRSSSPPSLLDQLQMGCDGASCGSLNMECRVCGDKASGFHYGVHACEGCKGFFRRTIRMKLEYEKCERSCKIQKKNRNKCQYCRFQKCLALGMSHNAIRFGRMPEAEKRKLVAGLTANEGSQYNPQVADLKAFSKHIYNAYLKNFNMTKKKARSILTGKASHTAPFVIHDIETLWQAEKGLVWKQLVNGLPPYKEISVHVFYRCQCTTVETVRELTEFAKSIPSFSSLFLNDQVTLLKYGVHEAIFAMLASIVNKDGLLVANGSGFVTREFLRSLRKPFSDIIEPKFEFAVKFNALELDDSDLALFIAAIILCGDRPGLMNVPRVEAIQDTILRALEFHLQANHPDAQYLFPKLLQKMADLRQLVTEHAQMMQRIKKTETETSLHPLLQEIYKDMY
# human Peroxisome Proliferator-activated Receptor alpha (PPARa), PPARA (gene 5465), sequence (Q07869 whole entry, looked up, the tested form may be a part): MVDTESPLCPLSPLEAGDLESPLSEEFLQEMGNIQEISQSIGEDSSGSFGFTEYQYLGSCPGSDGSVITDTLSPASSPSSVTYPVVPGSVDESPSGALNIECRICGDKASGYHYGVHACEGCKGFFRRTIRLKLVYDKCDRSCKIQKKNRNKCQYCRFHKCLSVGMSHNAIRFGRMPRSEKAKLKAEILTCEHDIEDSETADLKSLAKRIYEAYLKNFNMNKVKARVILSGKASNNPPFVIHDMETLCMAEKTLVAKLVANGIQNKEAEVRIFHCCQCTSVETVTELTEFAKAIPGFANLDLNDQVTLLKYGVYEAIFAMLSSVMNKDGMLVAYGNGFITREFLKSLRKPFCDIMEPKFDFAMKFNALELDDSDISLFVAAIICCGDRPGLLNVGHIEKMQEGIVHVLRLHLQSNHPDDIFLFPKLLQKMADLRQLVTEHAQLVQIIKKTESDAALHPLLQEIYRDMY
# human RAR-related Orphan Receptor gamma (RORg), RORC (gene 6097), sequence (P51449 whole entry, looked up, the tested form may be a part): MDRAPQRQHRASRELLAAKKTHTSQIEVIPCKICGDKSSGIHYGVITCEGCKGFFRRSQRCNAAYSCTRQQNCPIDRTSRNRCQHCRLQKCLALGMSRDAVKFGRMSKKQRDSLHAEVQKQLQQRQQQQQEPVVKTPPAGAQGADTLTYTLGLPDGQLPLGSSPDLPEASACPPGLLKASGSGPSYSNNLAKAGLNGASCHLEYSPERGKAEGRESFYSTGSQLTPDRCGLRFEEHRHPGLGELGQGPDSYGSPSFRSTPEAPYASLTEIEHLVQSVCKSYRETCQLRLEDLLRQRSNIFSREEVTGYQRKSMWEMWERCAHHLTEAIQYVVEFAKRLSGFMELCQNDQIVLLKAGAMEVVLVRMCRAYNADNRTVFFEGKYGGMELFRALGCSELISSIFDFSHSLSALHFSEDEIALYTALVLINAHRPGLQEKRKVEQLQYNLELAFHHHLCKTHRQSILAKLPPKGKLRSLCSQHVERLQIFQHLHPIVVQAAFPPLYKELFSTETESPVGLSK
# Peroxisome proliferator-activated receptor gamma (Homo sapiens), sequence (P37231 whole entry, looked up, the tested form may be a part): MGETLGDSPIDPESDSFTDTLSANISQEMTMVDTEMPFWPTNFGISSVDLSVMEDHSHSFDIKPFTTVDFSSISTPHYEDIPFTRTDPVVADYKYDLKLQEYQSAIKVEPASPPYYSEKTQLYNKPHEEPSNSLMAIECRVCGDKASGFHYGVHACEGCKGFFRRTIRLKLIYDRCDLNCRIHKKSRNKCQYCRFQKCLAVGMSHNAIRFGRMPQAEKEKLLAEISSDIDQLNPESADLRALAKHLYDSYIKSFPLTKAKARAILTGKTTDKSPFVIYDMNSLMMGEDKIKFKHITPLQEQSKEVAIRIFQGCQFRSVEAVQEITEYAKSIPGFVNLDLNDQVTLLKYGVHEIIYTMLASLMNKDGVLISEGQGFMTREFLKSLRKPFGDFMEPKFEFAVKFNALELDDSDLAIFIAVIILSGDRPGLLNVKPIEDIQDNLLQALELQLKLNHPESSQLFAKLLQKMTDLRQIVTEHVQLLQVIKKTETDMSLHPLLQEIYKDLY
# human Retinoic Acid Receptor gamma (RARg), RARG (gene 5916), sequence (P13631 whole entry, looked up, the tested form may be a part): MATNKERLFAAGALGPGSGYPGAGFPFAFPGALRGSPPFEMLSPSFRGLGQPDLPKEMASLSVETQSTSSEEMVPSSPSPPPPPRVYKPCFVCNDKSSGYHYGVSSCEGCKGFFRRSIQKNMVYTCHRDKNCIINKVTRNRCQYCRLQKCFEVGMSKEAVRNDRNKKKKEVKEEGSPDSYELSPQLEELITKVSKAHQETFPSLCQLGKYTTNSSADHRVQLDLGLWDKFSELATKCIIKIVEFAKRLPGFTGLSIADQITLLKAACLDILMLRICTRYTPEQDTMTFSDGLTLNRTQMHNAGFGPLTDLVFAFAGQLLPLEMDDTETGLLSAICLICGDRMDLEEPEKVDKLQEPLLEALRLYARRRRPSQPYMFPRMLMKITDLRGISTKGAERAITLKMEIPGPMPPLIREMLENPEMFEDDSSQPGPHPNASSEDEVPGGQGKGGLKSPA
# Nuclear receptor subfamily 1 group I member 2 (Homo sapiens), sequence (O75469 whole entry, looked up, the tested form may be a part): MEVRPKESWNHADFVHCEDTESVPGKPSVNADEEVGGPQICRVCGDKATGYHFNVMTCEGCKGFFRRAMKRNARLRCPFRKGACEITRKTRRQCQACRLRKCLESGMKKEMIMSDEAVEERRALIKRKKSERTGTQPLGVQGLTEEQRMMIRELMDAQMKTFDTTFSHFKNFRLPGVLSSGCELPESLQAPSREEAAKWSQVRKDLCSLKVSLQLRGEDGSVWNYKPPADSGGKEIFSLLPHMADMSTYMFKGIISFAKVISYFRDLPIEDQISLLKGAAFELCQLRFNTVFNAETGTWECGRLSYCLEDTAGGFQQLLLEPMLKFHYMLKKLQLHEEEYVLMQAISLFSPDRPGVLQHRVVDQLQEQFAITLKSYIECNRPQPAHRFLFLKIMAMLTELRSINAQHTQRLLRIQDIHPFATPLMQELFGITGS
# human Thyroid Receptor alpha (THRa1), THRA (gene 7067), sequence (P10827 whole entry, looked up, the tested form may be a part): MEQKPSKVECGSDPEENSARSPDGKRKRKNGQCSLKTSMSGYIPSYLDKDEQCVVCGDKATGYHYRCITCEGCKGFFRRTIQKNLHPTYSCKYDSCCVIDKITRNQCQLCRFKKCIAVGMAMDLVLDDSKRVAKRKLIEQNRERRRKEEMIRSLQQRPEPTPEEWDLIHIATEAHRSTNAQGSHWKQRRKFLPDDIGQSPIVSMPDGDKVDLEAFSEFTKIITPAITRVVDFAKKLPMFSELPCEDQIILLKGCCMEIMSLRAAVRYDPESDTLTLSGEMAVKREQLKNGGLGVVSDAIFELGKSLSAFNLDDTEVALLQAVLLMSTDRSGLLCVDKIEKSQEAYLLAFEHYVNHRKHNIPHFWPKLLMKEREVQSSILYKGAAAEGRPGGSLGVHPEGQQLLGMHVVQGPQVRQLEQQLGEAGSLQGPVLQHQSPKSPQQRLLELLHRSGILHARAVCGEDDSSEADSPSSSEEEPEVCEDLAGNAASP
# Retinoic acid receptor RXR-alpha (Homo sapiens), sequence (P19793 whole entry, looked up, the tested form may be a part): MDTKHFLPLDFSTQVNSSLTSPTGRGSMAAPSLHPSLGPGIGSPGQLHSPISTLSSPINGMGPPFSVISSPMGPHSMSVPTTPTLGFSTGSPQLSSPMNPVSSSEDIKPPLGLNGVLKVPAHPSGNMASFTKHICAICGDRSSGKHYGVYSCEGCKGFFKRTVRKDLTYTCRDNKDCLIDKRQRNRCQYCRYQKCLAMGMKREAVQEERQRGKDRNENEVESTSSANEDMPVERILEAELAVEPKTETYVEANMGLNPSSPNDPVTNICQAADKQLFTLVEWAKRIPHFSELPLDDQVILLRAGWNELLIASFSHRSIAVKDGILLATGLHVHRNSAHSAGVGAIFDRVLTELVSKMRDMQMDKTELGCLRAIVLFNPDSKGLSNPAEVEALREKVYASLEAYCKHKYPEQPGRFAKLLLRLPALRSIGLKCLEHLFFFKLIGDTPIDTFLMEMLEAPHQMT
# human Retinoic Acid Receptor beta (RARb), RARB (gene 5915), sequence (P10826 whole entry, looked up, the tested form may be a part): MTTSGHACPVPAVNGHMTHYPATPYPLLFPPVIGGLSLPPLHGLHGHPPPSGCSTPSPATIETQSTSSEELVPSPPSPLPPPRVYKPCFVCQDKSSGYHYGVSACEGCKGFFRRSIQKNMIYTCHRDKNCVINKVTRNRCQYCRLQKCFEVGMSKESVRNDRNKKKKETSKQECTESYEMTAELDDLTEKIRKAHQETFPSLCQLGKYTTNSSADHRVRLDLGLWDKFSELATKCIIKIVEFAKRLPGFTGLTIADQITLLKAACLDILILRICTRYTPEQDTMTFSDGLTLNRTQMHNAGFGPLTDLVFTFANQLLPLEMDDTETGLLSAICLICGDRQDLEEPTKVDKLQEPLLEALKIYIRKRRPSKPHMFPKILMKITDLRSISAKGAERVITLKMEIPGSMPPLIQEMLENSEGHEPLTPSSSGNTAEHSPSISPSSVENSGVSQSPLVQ
smiles,measurement,setting,value
CC(C)CCCC(C)CCO (stereo unspecified),AC50,[1],36.5 µM (active)
same,outcome,[2],inactive
same,outcome,[3],inactive
same,AC50,[4],35.5 µM (active)
same,outcome,[5],inactive
same,outcome,[6],inactive
same,outcome,[7],inactive
same,outcome,[8],inactive
same,outcome,[9],inactive
same,AC50,[10],36.8 µM (active)
same,AC50,[11],30.2 µM (active)
same,AC50,[12],35.3 µM (active)
same,AC50,[13],29.9 µM (active)
Cc1cnccn1,outcome,[1],inactive
same,outcome,[3],inactive
same,outcome,[4],inactive
same,outcome,[14],inactive
same,outcome,[15],inactive
same,outcome,[7],inactive
same,outcome,[8],inactive
same,outcome,[16],inactive
same,outcome,[10],inactive
same,outcome,[17],inactive
same,outcome,[11],inactive
same,outcome,[12],inactive
same,outcome,[13],inactive
OC(O)C(F)(F)C(F)(F)F,outcome,[1],inactive
same,outcome,[2],inactive
same,outcome,[4],inactive
same,outcome,[18],inactive
same,outcome,[5],inactive
same,outcome,[8],inactive
same,outcome,[10],inactive
same,outcome,[11],inactive
same,outcome,[12],inactive
Nc1cccnc1N,outcome,[2],inactive
same,outcome,[3],inactive
same,outcome,[19],inactive
same,AC50,[14],70.8 µM (active)
same,outcome,[5],inactive
same,outcome,[15],inactive
same,outcome,[7],inactive
same,outcome,[8],inactive
same,outcome,[9],inactive
same,outcome,[16],inactive
CC(C)(C)C(=O)C1C(=O)c2ccccc2C1=O,outcome,[2],inactive
same,outcome,[3],inactive
same,outcome,[19],inactive
same,outcome,[14],inactive
same,AC50,[5],28 µM (active)
same,AC50,[6],22.4 µM (active)
same,outcome,[15],inactive
same,outcome,[7],inactive
same,outcome,[9],inactive
same,outcome,[16],inactive
FC(F)(F)C(F)(F)C(F)(F)C(F)(F)C(F)(F)C(F)(F)C(F)(F)CCI,outcome,[2],inactive
same,outcome,[3],inactive
same,outcome,[4],inactive
same,outcome,[8],inactive
same,outcome,[16],inactive
same,outcome,[10],inactive
same,outcome,[11],inactive
same,outcome,[12],inactive
same,outcome,[13],inactive
O=C1C=CC(=O)N1c1ccccc1,outcome,[2],inactive
same,outcome,[3],inactive
same,outcome,[19],inactive
same,outcome,[14],inactive
same,outcome,[5],inactive
same,outcome,[7],inactive
same,outcome,[8],inactive
same,outcome,[16],inactive
CCC(Cc1c(I)cc(I)c(N)c1I)C(=O)O (stereo unspecified),AC50,[2],35.9 µM (active)
same,outcome,[3],inactive
same,AC50,[5],29.5 µM (active)
same,outcome,[6],inactive
same,outcome,[16],inactive
O=C(Cl)c1ccc(Cl)cc1Cl,outcome,[2],inactive
same,outcome,[3],inactive
same,outcome,[14],inactive
same,outcome,[5],inactive
same,outcome,[15],inactive
same,outcome,[7],inactive
same,outcome,[16],inactive
CC(O)C#CC(C)O (stereo unspecified),outcome,[2],inactive
same,outcome,[3],inactive
same,outcome,[19],inactive
same,outcome,[14],inactive
same,AC50,[5],41.1 µM (active)
same,outcome,[6],inactive
same,outcome,[15],inactive
same,AC50,[7],136 µM (active)
same,outcome,[8],inactive
same,outcome,[9],inactive
same,outcome,[16],inactive
CSc1ccc(O)cc1C,outcome,[2],inactive
same,outcome,[3],inactive
same,outcome,[19],inactive
same,outcome,[5],inactive
same,outcome,[6],inactive
same,outcome,[15],inactive
same,outcome,[7],inactive
same,outcome,[8],inactive
same,outcome,[9],inactive
same,outcome,[16],inactive
COCCC(=O)OC,outcome,[2],inactive
same,outcome,[3],inactive
same,outcome,[5],inactive
same,outcome,[6],inactive
same,outcome,[7],inactive
same,outcome,[16],inactive
